{"source": "PubChem BioAssay AID624330", "about": "(Southern Research Specialized Biocontainment Screening …, 2012)", "note": "The campaign covered roughly 340,000 compounds. About 2,100 (0.62%) were called active. The list is a sample of the results. Entries with a potency or affinity are not part of this list. Unmarked numbers belong to inactive results.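 Rule for the calls: active = first-screen hits whose inhibition reached a set limit at any dose in the follow-up dose series; inconclusive = inhibition above the set first-screen limit but never retested; inactive = the rest.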"}
{"molecular_target": "Rac GTPase-activating protein 1 (Homo sapiens) (UniProt Q9H0H5)", "sequence (Q9H0H5 whole entry, looked up)": "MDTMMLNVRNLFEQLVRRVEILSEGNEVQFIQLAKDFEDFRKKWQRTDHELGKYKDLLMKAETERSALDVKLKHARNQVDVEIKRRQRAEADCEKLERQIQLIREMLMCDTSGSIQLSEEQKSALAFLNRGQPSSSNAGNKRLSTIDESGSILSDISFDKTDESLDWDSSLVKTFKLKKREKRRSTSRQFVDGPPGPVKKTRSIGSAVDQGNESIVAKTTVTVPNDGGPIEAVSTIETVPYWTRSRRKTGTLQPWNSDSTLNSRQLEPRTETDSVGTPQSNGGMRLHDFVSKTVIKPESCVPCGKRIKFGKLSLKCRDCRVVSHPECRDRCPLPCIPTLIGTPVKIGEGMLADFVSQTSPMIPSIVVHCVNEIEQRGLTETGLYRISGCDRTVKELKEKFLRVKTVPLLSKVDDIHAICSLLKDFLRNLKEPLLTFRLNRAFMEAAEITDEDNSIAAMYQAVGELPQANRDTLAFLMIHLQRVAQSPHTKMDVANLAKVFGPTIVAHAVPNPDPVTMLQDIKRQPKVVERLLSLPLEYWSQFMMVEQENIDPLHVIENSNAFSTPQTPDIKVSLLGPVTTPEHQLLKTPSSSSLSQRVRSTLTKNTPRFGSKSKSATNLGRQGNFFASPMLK", "experiment": "MgcRacGAP GTPase-activating activity inhibitors, confirmation, biochemical, ADP Hunter fluorescence, primary and confirmatory (AID 624330);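 note: fluorescence reports GDP produced by GAP-driven GTP hydrolysis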", "details": "MgcRacGAP-stimulated Rac1 GTP hydrolysis, at 30 µM, hits give high values, GST-tagged Rac1 F28L mutant substrate", "units": {"inhibition": "%"}}
{"smiles": "O=[N+]([O-])c1cccc(-c2ccc(C(=S)N3CCN(c4ccc(F)cc4)CC3)o2)c1", "inhibition": 5.79}
{"smiles": "Cc1ccc2nsnc2c1NC(=O)c1ccc([N+](=O)[O-])cc1", "inhibition": 14.4}
{"smiles": "CN(C)c1ccc2nsnc2c1[N+](=O)[O-]", "inhibition": 7.42}
{"smiles": "Brc1ccc(-c2cn3c(n2)SCC3)cc1", "inhibition": 15.1}
{"smiles": "Cc1ccc(-c2cn3c(n2)SCC3)cc1", "inhibition": 14.4}
{"smiles": "CCCCNc1c(-c2ccc(SC3CCCCC3)c(OC)c2)nc2ccc(C)cn12", "inhibition": 2.06}
{"smiles": "O=C(Nc1ncccn1)C1c2ccccc2Oc2ccccc21", "inhibition": 2.37}
{"smiles": "COC(=O)c1ccc(Oc2ccc3nnc(C)n3n2)cc1", "inhibition": -0.14}
{"smiles": "COc1ccc2nnc(-c3ccccc3)n2n1", "inhibition": 10.9}
{"smiles": "CC(=O)Nc1ccc2sc(NC(=O)CN3CCOCC3)nc2c1", "inhibition": 7.43}
{"smiles": "CCCCc1cc(=O)oc2cc(OCC(=O)Nc3ccccn3)ccc12", "inhibition": 11.4}
{"smiles": "Fc1ccc(-c2nnc3ccccn23)cc1", "inhibition": 0.86}
{"smiles": "Cc1cccn2c(N)c(-c3ccccc3)nc12", "inhibition": 7.39}
{"smiles": "Cc1ccn2c(=O)cc(C)nc2c1", "inhibition": -1.02}
{"smiles": "CSc1nc(=O)n2cccc(C)c2n1", "inhibition": 0.29}
{"smiles": "Cc1ccn2c(C(C)O)nnc2c1", "note": "(stereo not given)", "inhibition": 11.7}
{"smiles": "c1ccn2c(Cc3nnc4ccccn34)nnc2c1", "inhibition": 3.25}
{"smiles": "O=C(CCC(=O)N1CCOCC1)NCCc1ccccc1", "inhibition": 0.87}
{"smiles": "CCN(CC(=O)Nc1ccc(NC(C)=O)cc1)C(=O)c1ccc2c(c1)S(=O)(=O)N=C1CCCCCN12", "inhibition": 1.15}
{"smiles": "CCOc1ccccc1NC(=S)N1CCCCCC1", "inhibition": 5.32}
{"smiles": "CCOC(=O)C(C#N)=C1CCN(Cc2ccccc2)CC1", "inhibition": 11.1}
{"smiles": "CCCCN1C(=O)/C(=C(/C#N)C(N)=O)c2ccccc21", "inhibition": 10.6}
{"smiles": "CCOC(=O)/C(C#N)=C1/C=CN(Cc2ccccc2)C=N1", "inhibition": 6.15}
{"smiles": "CCOC(=O)/C(C#N)=C1/C=Cc2ccccc2N1CC", "inhibition": 12.8}
{"smiles": "Cc1ccc(C(=O)NC(NCc2ccco2)C(Cl)(Cl)Cl)cc1", "note": "(stereo not given)", "inhibition": 2.01}
{"smiles": "O=C(NCCCN1CCCC1)c1ccc2c(c1)N(Cc1ccccc1)CCS2", "inhibition": -3.35}
{"smiles": "O=C(COC(=O)CCc1c[nH]c2ccccc12)NCc1ccccc1", "inhibition": 4.56}
{"smiles": "COCCNC(=S)N(Cc1cc2cc(C)ccc2n2nnnc12)C1CCCC1", "inhibition": 1.01}
{"smiles": "COc1ccc(C(=O)NC(=S)N(C)Cc2ccccc2)cc1Br", "inhibition": 3.69}
{"smiles": "Cc1nc2scc(C)n2c(=O)c1S(=O)(=O)N1CCN(c2ccc(F)cc2)CC1", "inhibition": 5.64}
{"smiles": "Cc1nc2scc(C)n2c(=O)c1S(=O)(=O)N1CCN(c2ccccc2)CC1", "inhibition": 1.78}
{"smiles": "O=CN(/C=C1\\Sc2ccccc2C1=O)Cc1ccccc1", "inhibition": 10}
{"smiles": "Cc1sc2ncnc(Nc3ccccc3)c2c1C", "inhibition": 4.64}
{"smiles": "Cc1ccc(Nc2ncnc3sc(C)c(C)c23)cc1", "inhibition": 18.3}
{"smiles": "COc1ccc(/C=N/Nc2ncnc3sc(C)c(C)c23)cc1", "inhibition": 11.8}
{"smiles": "Cc1sc2ncnc(N/N=C/c3cccc(O)c3)c2c1C", "inhibition": 20.2}
{"smiles": "COCCOc1cc(NC(=O)CS(=O)(=O)CC(=O)N(C)C)c(Cl)cc1Cl", "inhibition": -10.1}
{"smiles": "O=C(Nc1cccc(Cl)c1)C1C2C=CC3(O2)C1C(=O)N(CCN1CCCCC1)C3C(=O)NC1CCCCC1", "note": "(stereo not given)", "inhibition": 4.26}
{"smiles": "CCN(CC)C(=O)CN(c1ccc(C)cc1)S(=O)(=O)c1ccc(SC)cc1", "inhibition": 3.34}
{"smiles": "COc1ccc(C2CC(=O)Nc3ccccc3S2(=O)=O)cc1OC", "note": "(stereo not given)", "inhibition": 11.4}
{"smiles": "O=C(Nc1cccc(C(=O)Nc2ccccc2F)c1)c1ccccc1", "inhibition": -9.87}
{"smiles": "CN(C)c1ccc(/C=C/C(=O)c2cccnc2)cc1", "inhibition": 10.2}
{"smiles": "CN(C)c1ccc(/C=C/c2ccncc2)cc1", "inhibition": 16.4}
{"smiles": "O=C(CSc1ccc2nnc(-c3cccnc3)n2n1)Nc1ccccc1C(F)(F)F", "inhibition": 6.49}
{"smiles": "Oc1ccc(Cl)cc1C=Nc1ccccc1Br", "inhibition": 4.11}
{"smiles": "Oc1ccc(Cl)cc1/C=N/c1nccs1", "inhibition": 3.22}
{"smiles": "Oc1cccc(C=Nc2cccc3ccccc23)c1O", "inhibition": -2.71}
{"smiles": "CCN(CC)c1ccc(N=Cc2cc(Br)ccc2O)cc1", "inhibition": 10.9}
{"smiles": "OCC(CO)(CO)N=Cc1cc(Br)ccc1O", "inhibition": 8.85}
{"smiles": "Cc1cccc(C=Nc2ccc3c(c2)oc2ccccc23)c1O", "inhibition": 25.6}
